# Test results from article PMC7862700, “An all-to-all approach to the identification of sequence-specific readers for epigenetic DNA modifications on cytosine”.
# Tests used:
# Assay in all cases: DAPPL (digital affinity profiling via proximity ligation, sequencing); 10 mM Tris-HCl pH 7.5, 50 mM NaCl, 1 mM DTT, 4% glycerol, room temperature, 30 min; GST-TFs on glutathione beads, 16-mer random dsDNA library, 0.1% formaldehyde crosslink after washing; high values mean tight binding
# FEV = molecular target: T1, FEV (Homo sapiens, UniProt Q99581 1-238); settings: protein: recombinant; tags: N-terminal GST; dsDNA, one strand shown
# T1 sequence: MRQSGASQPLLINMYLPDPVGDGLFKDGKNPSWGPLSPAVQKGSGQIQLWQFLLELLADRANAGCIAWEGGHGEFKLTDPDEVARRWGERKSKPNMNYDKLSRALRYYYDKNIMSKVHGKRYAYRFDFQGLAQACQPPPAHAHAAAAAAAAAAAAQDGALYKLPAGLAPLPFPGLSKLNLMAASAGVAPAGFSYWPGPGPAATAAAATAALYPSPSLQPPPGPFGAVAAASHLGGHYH
# Procedure, shortened: (§1)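 Binding signal is defined as a hexamer's read frequency for one factor over its frequency for the tag-only sample. To obtain reads, GST-fused human transcription factors were expressed in yeast, captured on glutathione beads, barcoded with DNA and pooled with that sample. Pools met 200 nmole of a 16-mer random double-stranded DNA library in Tris/NaCl/DTT/glycerol buffer for 30 min at room temperature before washing, 0.1% formaldehyde crosslinking, proximity ligation (BsaI/T4 ligase, 1 h, 37 °C), PCR and Illumina NextSeq500 sequencing.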
# ETV5 = ETV5 (Homo sapiens, UniProt P41161 1-510); settings: protein: recombinant; tags: N-terminal GST; dsDNA, one strand shown
# Procedure, shortened: as §1
# HSF1 = HSF1 (Homo sapiens, UniProt Q00613 1-529); settings: protein: recombinant; tags: N-terminal GST; chain copies: 3; dsDNA, one strand shown
# Procedure, shortened: as §1
# SPIC = molecular target: T2, SPIC (Homo sapiens, UniProt Q8N5J4 1-248); settings: protein: recombinant; tags: N-terminal GST; dsDNA, one strand shown
# T2 sequence: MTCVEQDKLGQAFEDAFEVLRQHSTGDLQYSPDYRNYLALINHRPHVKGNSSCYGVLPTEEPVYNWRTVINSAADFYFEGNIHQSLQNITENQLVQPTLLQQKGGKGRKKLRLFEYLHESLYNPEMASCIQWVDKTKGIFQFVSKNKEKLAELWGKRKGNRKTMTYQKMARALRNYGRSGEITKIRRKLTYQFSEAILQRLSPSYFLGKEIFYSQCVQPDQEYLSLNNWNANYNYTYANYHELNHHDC
# Procedure, shortened: as §1
# ELF4 = ELF4 (Homo sapiens, UniProt Q99607 1-663); settings: protein: recombinant; tags: N-terminal GST; dsDNA, one strand shown
# Procedure, shortened: as §1
# ELK4 = molecular target: T3, ELK4 (Homo sapiens, UniProt P28324-2 1-405); settings: protein: recombinant; tags: N-terminal GST; dsDNA, one strand shown
# T3 sequence: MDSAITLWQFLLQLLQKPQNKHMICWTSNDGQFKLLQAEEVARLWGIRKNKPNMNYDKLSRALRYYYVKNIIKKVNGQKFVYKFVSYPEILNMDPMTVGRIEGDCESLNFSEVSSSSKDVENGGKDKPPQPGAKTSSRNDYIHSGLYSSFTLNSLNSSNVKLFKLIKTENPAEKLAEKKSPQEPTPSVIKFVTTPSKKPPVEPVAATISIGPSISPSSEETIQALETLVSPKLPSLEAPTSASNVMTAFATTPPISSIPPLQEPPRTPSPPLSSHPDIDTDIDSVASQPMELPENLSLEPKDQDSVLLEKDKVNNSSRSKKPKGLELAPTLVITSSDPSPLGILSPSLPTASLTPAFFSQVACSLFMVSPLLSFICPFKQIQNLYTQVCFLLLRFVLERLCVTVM
# Procedure, shortened: as §1
# ETV2 = molecular target: T4, ETV2 (Homo sapiens, UniProt O00321 1-342); settings: protein: recombinant; tags: N-terminal GST; dsDNA, one strand shown
# T4 sequence: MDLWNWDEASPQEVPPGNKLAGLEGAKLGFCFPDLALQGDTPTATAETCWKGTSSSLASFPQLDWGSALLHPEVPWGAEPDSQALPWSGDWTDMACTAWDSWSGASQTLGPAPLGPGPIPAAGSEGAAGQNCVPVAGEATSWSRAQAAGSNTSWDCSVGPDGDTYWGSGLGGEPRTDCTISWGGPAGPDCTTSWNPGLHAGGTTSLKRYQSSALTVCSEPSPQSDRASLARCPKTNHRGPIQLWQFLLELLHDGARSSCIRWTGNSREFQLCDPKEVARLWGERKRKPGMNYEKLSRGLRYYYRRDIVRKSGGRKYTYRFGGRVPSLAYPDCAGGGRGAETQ
# Procedure, shortened: as §1
# ELF3 = molecular target: T5, ELF3 (Homo sapiens, UniProt P78545 1-371); settings: protein: recombinant; tags: N-terminal GST; dsDNA, one strand shown
# T5 sequence: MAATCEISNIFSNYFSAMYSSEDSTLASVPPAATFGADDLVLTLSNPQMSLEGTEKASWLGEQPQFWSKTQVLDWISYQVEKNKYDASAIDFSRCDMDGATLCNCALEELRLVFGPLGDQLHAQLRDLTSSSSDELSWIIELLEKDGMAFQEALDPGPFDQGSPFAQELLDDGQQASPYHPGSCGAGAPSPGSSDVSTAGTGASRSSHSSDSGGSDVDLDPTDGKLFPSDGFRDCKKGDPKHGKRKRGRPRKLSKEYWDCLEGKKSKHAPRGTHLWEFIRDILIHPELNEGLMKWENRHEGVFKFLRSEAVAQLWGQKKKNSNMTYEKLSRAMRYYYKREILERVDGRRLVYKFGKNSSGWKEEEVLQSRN
# Procedure, shortened: as §1
# CRX = CRX (Homo sapiens, UniProt O43186 1-299); settings: protein: recombinant; tags: N-terminal GST; dsDNA, one strand shown
# Procedure, shortened: as §1
# ETV1 = ETV1 (Homo sapiens, UniProt P50549 1-477); settings: protein: recombinant; tags: N-terminal GST; dsDNA, one strand shown
# Procedure, shortened: as §1
# ERF = molecular target: T6, ERF (Homo sapiens, UniProt P50548 1-548); settings: protein: recombinant; tags: N-terminal GST; dsDNA, one strand shown
# T6 sequence: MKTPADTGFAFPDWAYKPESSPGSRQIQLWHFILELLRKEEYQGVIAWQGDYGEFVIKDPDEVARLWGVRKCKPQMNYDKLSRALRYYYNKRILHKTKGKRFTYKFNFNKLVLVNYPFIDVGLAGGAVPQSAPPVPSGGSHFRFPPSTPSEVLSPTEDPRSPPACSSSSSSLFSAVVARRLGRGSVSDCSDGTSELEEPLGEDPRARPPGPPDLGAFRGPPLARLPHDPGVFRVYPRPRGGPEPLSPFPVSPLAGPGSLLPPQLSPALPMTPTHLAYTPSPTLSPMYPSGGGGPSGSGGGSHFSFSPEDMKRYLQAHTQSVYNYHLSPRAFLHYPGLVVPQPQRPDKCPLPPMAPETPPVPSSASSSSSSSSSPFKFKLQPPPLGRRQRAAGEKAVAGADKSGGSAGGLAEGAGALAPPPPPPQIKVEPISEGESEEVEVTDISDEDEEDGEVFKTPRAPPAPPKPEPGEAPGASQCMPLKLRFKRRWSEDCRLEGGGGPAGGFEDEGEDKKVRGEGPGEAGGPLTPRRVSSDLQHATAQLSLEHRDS
# Procedure, shortened: as §1
# ETV3L = molecular target: T7, ETV3L (Homo sapiens, UniProt Q6ZN32 1-361); settings: protein: recombinant; tags: N-terminal GST; dsDNA, one strand shown
# T7 sequence: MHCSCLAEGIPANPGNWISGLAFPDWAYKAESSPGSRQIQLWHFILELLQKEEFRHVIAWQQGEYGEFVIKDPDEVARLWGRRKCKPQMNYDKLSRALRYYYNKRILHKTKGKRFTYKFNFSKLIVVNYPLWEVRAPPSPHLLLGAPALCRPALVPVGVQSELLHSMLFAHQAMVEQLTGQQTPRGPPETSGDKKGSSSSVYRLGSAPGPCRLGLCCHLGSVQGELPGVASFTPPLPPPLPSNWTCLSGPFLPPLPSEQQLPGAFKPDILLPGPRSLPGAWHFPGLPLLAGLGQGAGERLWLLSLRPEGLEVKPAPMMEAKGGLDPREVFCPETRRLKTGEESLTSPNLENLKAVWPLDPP
# Procedure, shortened: as §1
# ETS2 = molecular target: T8, ETS2 (Homo sapiens, UniProt P15036 1-469); settings: protein: recombinant; tags: N-terminal GST; dsDNA, one strand shown
# T8 sequence: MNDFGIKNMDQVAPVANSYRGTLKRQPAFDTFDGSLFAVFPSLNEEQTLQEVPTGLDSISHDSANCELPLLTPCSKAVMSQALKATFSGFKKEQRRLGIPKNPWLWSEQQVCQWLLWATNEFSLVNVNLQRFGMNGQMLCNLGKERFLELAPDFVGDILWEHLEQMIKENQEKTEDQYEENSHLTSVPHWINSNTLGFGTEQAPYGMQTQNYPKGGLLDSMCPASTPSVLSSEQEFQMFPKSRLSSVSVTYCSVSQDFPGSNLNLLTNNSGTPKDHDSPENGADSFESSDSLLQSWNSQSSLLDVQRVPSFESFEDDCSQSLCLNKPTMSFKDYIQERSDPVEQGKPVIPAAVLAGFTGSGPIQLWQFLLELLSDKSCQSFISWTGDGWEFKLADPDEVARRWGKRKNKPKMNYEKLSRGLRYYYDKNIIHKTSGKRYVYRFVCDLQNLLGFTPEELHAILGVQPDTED
# Procedure, shortened: as §1
# SPDEF = molecular target: T9, SPDEF (Homo sapiens, UniProt O95238 1-335); settings: protein: recombinant; tags: N-terminal GST; dsDNA, one strand shown
# T9 sequence: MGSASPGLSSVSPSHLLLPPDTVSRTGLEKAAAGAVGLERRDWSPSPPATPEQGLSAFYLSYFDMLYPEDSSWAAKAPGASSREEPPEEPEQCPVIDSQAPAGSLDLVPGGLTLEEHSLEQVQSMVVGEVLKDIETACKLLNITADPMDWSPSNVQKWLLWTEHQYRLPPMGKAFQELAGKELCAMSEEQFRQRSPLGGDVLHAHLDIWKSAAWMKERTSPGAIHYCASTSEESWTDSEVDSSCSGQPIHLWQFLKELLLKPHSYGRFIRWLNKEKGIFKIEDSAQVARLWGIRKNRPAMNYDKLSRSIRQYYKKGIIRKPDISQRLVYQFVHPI
# Procedure, shortened: as §1
# ETV7 = molecular target: T10, ETV7 (Homo sapiens, UniProt Q9Y603 1-341); settings: protein: recombinant; tags: N-terminal GST; dsDNA, one strand shown
# T10 sequence: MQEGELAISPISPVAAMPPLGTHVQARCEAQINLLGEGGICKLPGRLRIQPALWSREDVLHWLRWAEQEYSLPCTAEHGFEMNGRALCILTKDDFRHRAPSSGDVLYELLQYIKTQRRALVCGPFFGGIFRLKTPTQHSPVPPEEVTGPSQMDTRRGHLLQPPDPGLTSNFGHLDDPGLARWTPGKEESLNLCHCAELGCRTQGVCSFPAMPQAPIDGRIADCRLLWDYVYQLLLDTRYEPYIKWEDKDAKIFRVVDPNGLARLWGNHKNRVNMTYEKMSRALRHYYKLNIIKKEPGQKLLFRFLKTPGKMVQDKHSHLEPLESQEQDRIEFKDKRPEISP
# Procedure, shortened: as §1
# ELF5 = molecular target: T11, ELF5 (Homo sapiens, UniProt Q9UKW6-2 1-255); settings: protein: recombinant; tags: N-terminal GST; dsDNA, one strand shown
# T11 sequence: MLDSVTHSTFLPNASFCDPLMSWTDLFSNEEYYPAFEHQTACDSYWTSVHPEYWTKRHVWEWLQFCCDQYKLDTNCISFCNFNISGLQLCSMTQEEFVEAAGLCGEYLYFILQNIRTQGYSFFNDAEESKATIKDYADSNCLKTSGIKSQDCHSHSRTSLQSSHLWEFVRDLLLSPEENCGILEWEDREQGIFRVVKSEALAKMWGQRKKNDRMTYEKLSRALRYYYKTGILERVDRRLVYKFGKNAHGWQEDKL
# Procedure, shortened: as §1
# ETV3 = molecular target: T12, ETV3 (Homo sapiens, UniProt P41162-2 1-143); settings: protein: recombinant; tags: N-terminal GST; dsDNA, one strand shown
# T12 sequence: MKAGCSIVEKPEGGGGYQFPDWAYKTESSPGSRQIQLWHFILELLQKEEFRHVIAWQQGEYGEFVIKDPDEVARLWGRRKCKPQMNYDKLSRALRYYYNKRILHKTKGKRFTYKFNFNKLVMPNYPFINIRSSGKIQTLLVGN
# Procedure, shortened: as §1
# ETV6 = ETV6 (Homo sapiens, UniProt P41212 1-452); settings: protein: recombinant; tags: N-terminal GST; dsDNA, one strand shown
# Procedure, shortened: as §1
# Sequence of ELF4 (Q99607 whole entry): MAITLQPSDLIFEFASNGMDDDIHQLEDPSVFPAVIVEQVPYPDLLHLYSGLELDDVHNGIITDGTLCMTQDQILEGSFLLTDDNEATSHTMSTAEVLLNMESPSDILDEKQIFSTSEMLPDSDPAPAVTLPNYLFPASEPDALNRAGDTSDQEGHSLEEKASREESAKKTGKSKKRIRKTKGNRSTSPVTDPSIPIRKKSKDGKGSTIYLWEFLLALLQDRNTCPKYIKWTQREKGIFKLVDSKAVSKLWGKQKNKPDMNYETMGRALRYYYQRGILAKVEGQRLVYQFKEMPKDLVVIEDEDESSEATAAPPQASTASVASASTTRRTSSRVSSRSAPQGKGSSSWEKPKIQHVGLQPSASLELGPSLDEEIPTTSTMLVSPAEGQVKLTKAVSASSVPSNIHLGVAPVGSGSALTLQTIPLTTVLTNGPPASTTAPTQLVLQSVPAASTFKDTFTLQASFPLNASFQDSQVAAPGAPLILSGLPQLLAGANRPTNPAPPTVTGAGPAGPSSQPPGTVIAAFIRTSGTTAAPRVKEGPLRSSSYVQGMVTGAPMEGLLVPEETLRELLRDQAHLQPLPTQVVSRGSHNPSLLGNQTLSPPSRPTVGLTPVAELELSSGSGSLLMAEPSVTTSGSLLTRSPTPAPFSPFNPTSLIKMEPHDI
# Sequence of ETV5 (P41161 whole entry): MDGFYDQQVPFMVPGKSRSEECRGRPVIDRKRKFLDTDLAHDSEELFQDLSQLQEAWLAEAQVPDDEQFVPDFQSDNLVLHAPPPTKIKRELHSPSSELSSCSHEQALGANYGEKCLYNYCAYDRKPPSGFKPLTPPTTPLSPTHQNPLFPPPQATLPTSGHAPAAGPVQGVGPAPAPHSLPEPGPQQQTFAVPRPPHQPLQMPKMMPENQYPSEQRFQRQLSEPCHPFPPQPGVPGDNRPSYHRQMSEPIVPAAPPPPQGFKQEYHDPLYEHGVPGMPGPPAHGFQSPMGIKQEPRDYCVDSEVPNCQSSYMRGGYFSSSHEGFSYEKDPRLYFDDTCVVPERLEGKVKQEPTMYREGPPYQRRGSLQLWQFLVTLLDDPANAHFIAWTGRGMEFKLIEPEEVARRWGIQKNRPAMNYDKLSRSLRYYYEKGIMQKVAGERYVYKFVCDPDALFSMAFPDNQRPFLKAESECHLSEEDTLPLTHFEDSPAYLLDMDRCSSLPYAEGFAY
# Sequence of CRX (O43186 whole entry): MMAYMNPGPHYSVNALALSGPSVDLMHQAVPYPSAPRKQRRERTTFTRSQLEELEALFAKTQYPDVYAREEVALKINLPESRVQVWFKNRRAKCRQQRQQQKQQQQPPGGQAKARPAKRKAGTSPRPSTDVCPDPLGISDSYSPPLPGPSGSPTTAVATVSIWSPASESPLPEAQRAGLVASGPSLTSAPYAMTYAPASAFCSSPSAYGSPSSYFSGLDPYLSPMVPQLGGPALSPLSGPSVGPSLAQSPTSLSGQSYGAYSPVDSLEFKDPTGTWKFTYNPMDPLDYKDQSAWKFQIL
# Sequence of ETV6 (P41212 whole entry): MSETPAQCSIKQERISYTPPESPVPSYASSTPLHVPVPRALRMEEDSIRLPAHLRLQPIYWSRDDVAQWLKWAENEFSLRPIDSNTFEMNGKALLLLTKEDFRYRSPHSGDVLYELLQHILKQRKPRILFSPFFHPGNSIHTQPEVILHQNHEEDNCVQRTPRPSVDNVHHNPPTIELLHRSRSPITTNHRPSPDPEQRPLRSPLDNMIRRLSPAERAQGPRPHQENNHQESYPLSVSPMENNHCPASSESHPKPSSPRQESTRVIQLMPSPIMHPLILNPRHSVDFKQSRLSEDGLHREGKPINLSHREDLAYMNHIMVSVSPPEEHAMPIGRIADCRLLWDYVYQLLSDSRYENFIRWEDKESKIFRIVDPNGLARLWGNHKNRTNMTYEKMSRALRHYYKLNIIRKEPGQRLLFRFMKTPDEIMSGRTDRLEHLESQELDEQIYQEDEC
# Sequence of ETV1 (P50549 whole entry): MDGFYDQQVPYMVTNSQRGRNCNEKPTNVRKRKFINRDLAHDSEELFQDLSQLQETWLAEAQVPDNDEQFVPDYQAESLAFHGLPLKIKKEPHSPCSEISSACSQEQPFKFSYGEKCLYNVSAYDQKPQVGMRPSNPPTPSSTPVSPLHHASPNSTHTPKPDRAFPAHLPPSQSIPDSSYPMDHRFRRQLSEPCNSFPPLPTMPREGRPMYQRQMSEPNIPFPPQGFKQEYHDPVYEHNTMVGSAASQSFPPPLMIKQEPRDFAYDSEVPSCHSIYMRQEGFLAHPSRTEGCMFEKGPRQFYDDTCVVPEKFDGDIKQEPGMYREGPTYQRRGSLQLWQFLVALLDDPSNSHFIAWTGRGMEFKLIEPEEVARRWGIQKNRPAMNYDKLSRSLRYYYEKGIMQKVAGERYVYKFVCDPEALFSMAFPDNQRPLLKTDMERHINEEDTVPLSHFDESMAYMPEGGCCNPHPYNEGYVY
# Sequence of HSF1 (Q00613 whole entry): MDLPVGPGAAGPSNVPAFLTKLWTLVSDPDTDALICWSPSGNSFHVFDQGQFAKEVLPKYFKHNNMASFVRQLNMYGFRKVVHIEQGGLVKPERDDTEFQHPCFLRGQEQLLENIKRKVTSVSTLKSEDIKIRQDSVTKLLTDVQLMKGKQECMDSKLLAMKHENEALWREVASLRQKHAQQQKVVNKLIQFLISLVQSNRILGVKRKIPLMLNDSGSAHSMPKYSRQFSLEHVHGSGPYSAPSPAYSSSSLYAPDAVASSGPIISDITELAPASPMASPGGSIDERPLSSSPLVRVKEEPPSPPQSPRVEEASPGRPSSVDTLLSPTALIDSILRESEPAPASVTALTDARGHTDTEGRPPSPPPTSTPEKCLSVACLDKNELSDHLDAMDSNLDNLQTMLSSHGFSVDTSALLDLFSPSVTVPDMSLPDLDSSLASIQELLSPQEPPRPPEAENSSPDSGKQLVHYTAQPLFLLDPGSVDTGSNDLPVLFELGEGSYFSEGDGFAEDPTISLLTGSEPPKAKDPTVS
sequence,measurement,setting,value
TGTCTT,binding signal,FEV,"1.27 fold enrichment (6-mer frequency, TF over GST control)"
same,binding signal,ETV5,"1.24 fold enrichment (6-mer frequency, TF over GST control)"
same,binding signal,HSF1,"1.13 fold enrichment (6-mer frequency, TF over GST control)"
same,binding signal,SPIC,"1.39 fold enrichment (6-mer frequency, TF over GST control)"
same,binding signal,ELF4,"1.19 fold enrichment (6-mer frequency, TF over GST control)"
same,binding signal,ELK4,"1.17 fold enrichment (6-mer frequency, TF over GST control)"
same,binding signal,ETV2,"1.18 fold enrichment (6-mer frequency, TF over GST control)"
same,binding signal,ELF3,"1.25 fold enrichment (6-mer frequency, TF over GST control)"
same,binding signal,CRX,"1.3 fold enrichment (6-mer frequency, TF over GST control)"
same,binding signal,ETV1,"1.24 fold enrichment (6-mer frequency, TF over GST control)"
same,binding signal,ERF,"1.28 fold enrichment (6-mer frequency, TF over GST control)"
same,binding signal,ETV3L,"1.32 fold enrichment (6-mer frequency, TF over GST control)"
same,binding signal,ETS2,"1.28 fold enrichment (6-mer frequency, TF over GST control)"
same,binding signal,SPDEF,"1.28 fold enrichment (6-mer frequency, TF over GST control)"
same,binding signal,ETV7,"1.25 fold enrichment (6-mer frequency, TF over GST control)"
same,binding signal,ELF5,"1.39 fold enrichment (6-mer frequency, TF over GST control)"
same,binding signal,ETV3,"1.38 fold enrichment (6-mer frequency, TF over GST control)"
same,binding signal,ETV6,"1.16 fold enrichment (6-mer frequency, TF over GST control)"
